Experimental data published in PubChem BioAssay AID1851 (National Center for Advancing Translational Sciences (NCATS), 2009).
Among all 16,000 compounds or so, about 4,000 (25%) were called active. Inconclusive results (about 26%) are left out. Calls come from the whole dose curve; as a rule, active = well fitted curve in the direction sought with a large enough effect; inconclusive = small, poorly fitted or top-dose-only effect, or effect the other way; inactive = no such curve, though single readings can be large or run the other way. Not all results are given here.

Biological target: Cytochrome P450 2C9 (Homo sapiens) (UniProt P11712)
Sequence (P11712 whole entry, looked up): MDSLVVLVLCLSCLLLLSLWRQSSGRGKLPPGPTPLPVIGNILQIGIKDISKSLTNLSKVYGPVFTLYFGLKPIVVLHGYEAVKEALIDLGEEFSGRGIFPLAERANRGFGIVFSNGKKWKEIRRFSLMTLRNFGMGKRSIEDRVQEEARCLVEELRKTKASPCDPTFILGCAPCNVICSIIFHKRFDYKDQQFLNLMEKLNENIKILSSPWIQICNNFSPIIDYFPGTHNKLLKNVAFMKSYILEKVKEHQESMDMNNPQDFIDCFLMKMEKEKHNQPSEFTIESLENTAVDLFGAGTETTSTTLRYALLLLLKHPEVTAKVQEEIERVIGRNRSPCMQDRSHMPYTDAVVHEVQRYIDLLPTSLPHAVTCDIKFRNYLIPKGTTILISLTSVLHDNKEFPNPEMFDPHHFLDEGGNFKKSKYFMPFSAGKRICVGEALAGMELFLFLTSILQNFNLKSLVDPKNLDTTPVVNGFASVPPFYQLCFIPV
Assay: Cytochrome panel assay with activity outcomes
Settings: recombinant CYP, pro-luciferin dealkylation, luminescence, p450-cyp2c9; series mostly up to 57.1 µM; activity, negative = inhibition: at the top concentration
% is set by controls: 0 for no effect and ±100 for the full control effect.

| Compound | AC50 | activity, negative = inhibition |
| --- | --- | --- |
| COc1cc2c(c(O)c1OC)C(=O)C(OC)CCC2 (stereo unspecified) | inactive |  |
| COc1ccc2[nH]cc(CCNc3ncnc4ccc(-c5ccccc5C#N)cc34)c2c1 | 0.316 µM (active) |  |
| CC(C)OC(=O)c1cccc(C(=O)Oc2ccc(Br)cc2)n1 |  | -23.1% (inactive) |
| FC(F)(F)c1cc(CN2CCCC3(CCNCC3)C2)cc(C(F)(F)F)c1 |  | 18.9% (inactive) |
| O=C(O)c1cc2c(cc1S(=O)(=O)O)[C@H]1[C@@H]([C@H]3[C@H]2[C@@]2(Cl)C(Cl)=C(Cl)[C@]3(Cl)C2(Cl)Cl)[C@]2(Cl)C(Cl)=C(Cl)[C@@]1(Cl)C2(Cl)Cl |  | -16.9% [at 11.4 µM] (inactive) |
| O=C1C2Sc3[nH]c(=O)sc3C(c3ccccc3)C2C(=O)N1c1ccc(Cl)cc1 (stereo unspecified) | 8.91 µM (active) |  |
| O=C(NCc1ccccc1)c1cccc(COc2cccc(Cl)c2)c1 | 17.8 µM (active) |  |
| CC(C)CC(C(=O)NCC1CCCO1)N(C(=O)Cn1nnc(-c2ccc(F)cc2)n1)c1ccccc1F (stereo unspecified) | 11.2 µM (active) |  |
| Cc1ccc(NCCC(=O)c2ccc(Cl)cc2)cc1C |  | 1.28% (inactive) |
| Fc1cccc(CSc2ncnc3c2ncn3[C@H]2CCCS2)c1 |  | 9.41% [at 11.4 µM] (inactive) |
| CC[n+]1c(P(=O)([O-])c2ccccc2)[nH]c2ccccc21 |  | -26.6% (inactive) |
| COc1ccc(-n2c(=O)c(-c3cc(F)cc(F)c3)nc3cncnc32)cc1 |  | 4.19% (inactive) |
| CNC(=S)NNC(=O)COc1ccccc1C |  | 32.9% (inactive) |
| Oc1ccc2ccccc2c1C=NCc1c(O)ccc2ccccc12 |  | -2.74% [at 11.4 µM] (inactive) |
| Oc1ccc(CNCc2ccccc2)c2cccnc12 |  | -9.84% [at 11.4 µM] (inactive) |
| CCOc1ccc(N2C(=O)CN=C2Nc2ccccc2Cl)cc1 |  | -15.4% (inactive) |
| CCC(=O)Nc1nnc(C(C)(C)C)s1 |  | -24.6% (inactive) |
| Cc1ccc(S(=O)(=O)c2cc(C#N)c(=O)[nH]c2N)cc1 | 11.2 µM (active) |  |
| CC(NC(=O)OCc1ccccc1)C(=O)NCC1CCCO1 (stereo unspecified) |  | 4.27% (inactive) |
| CCOC(=O)CC(=O)CSc1nnc2c(n1)[nH]c1ccccc12 | 8.91 µM (active) |  |
| CN(CCC(=O)O)S(=O)(=O)c1ccccc1 |  | 22.4% [at 11.4 µM] (inactive) |
| N[C@@]1(C(=O)O)CN[C@H](C(=O)O)C1 |  | 2.03% (inactive) |
| NS(=O)(=O)Cc1noc2ccccc12 |  | 8.47% (inactive) |
| CCCn1nc(NC(=O)CC(C)C)c2cc3ccccc3nc21 | 2 µM (active) |  |
| N#CCCn1c(=O)cnc2cnc(N3CCOCC3)nc21 |  | 22.8% (inactive) |
| Cc1ccc(NC(=O)C2CCN(S(C)(=O)=O)CC2)cc1 |  | 8.67% (inactive) |

| Compound | AC50 | activity, negative = inhibition |
| --- | --- | --- |
| CN(C)C(=O)c1ccc(-c2cncnc2NCc2cccs2)cc1 |  | -0.243% [at 2.29 µM] (inactive) |
| CC(=O)N1CCC2(CCN(Cc3ccncc3)CC2)CC1 |  | -25% (inactive) |
| O=[N+]([O-])c1ccc(N2CCN(CCOc3nonc3-c3ccccc3)CC2)c(Cl)c1 | 22.4 µM (active) |  |
| CN(C)c1ccc(-c2nccc(NCCN3CCOCC3)n2)cc1 |  | 5.77% [at 2.29 µM] (inactive) |
| C=CC[C@@H]1C=C[C@@H](O/N=C\c2ccc(C(=O)N3[C@H](c4ccc(C)cc4)[C@@H](C)CC[C@H]3C(=O)OC)cc2)[C@@H](CO)O1 | 3.98 µM (active) |  |
| CCn1cc(C(=O)O)c(=O)c2cnc(N3CCNCC3)nc21 |  | 12.3% [at 25.6 µM] (inactive) |
| COc1cc(OC)c2c(c1Cl)O[C@@]1(C2=O)[C@H](C)CC(=O)C[C@@H]1OC |  | 7.76% [at 25.6 µM] (inactive) |
| Cc1ccc(C(C(=O)NCc2ccco2)N(C(=O)CNC(=O)c2cccs2)c2ccc(C)cc2)cc1 (stereo unspecified) |  | -21.2% (inactive) |
| COC(=O)N1CCC2(CCN(C(=O)Nc3ccc(OC)cc3)CC2)CC1 |  | -9.69% (inactive) |
| CN1CCN(C(=O)c2ccc3c(=O)n4c(nc3c2)CCCCC4)CC1 |  | -8.69% (inactive) |
| CCCCC(=O)Nc1cc(OCC)c(NC(=O)c2ccccc2[N+](=O)[O-])cc1OCC |  | -12.6% (inactive) |
| Cc1cnn(-c2cc(N/N=C/c3ccccc3)ncn2)c1 |  | -16% (inactive) |
| O=C(O)CCCCCCCC(=O)O |  | 4.79% (inactive) |
| Cc1cc2nc3c(=O)[nH]c(=O)nc-3n(CC(O)C(O)C(O)CO)c2cc1C (stereo unspecified) | inactive |  |
| CN(Cc1ccco1)c1cc(-c2ccccc2Cl)ncn1 |  | -2.34% [at 2.29 µM] (inactive) |
| CC1=NN(C(=O)c2ccncc2)C(=O)[C@@H]1N=Nc1ccc2ccccc2c1 |  | -11.2% [at 11.4 µM] (inactive) |
| O=C(CCCCn1c(=S)[nH]c2ccsc2c1=O)NCc1ccco1 | 2.24 µM (active) |  |
| COc1ccccc1CN1CC2(CCN(C(=O)c3cnccn3)CC2)C1 |  | 9.97% (inactive) |
| N[C@H](CCCC(=O)O)C(=O)O |  | -23.2% (inactive) |
| CCOC(=O)c1cc(C(=O)OCC)cc(-n2cc(O)c(C(=O)OCC)n2)c1 |  | -29.4% (inactive) |
| CO[C@@H]1COC(=O)[C@H](C)NC(=O)[C@@H](C)COC(=O)CCC[C@H]1C |  | 10.9% [at 11.4 µM] (inactive) |
| Clc1ccc(Sc2cc(N3CCOCC3)nc(-c3ccccc3)n2)cc1 | 10 µM (active) |  |
| COCC(=O)Oc1c(S(=O)(=O)c2ccc(C)cc2)c(C)nn1-c1ccccc1 | 1.78 µM (active) |  |
| COc1ccc(/C=C2\SC(=O)N(CCNC(=O)C3CC(=O)N(c4ccccc4)C3)C2=O)cc1 (stereo unspecified) | 7.94 µM (active) |  |
| O=C(COc1ccc2ccccc2c1)Nc1ccc(Cc2ccncc2)cc1 | 0.316 µM (active) |  |
